# Reference: article PMC7862700, “An all-to-all approach to the identification of sequence-specific readers for epigenetic DNA modifications on cytosine”
# Tests used:
# Experiment in all cases: DAPPL (digital affinity profiling via proximity ligation, sequencing); 10 mM Tris-HCl pH 7.5, 50 mM NaCl, 1 mM DTT, 4% glycerol, room temperature, 30 min; GST-TFs on glutathione beads, 16-mer random dsDNA library, 0.1% formaldehyde crosslink after washing; high values mean tight binding
# FLI1 = molecular target: T1, FLI1 (Homo sapiens, UniProt Q01543 1-452); conditions: protein: recombinant; tags: N-terminal GST; dsDNA, one strand shown
# T1 sequence: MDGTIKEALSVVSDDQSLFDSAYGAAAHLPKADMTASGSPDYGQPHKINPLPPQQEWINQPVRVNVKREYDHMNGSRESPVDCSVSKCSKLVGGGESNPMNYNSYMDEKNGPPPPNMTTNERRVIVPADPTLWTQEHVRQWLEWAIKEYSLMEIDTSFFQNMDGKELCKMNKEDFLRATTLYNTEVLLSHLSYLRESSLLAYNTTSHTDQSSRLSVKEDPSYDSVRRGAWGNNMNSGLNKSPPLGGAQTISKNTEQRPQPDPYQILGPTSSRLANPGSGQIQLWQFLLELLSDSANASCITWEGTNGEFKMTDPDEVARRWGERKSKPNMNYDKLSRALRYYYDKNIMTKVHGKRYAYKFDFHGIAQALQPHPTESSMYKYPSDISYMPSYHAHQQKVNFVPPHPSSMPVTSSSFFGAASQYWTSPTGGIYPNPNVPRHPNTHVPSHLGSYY
# Method in brief: (§1)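 GST fusions of human transcription factors were expressed in yeast and captured with glutathione beads. Once given DNA barcodes and pooled alongside a tag-only sample, they were incubated for 30 min at room temperature with 200 nmole of a random double-stranded 16-mer DNA library in Tris/NaCl/DTT/glycerol buffer, then washed, crosslinked (0.1% formaldehyde), proximity-ligated, PCR-amplified and sequenced on an Illumina NextSeq500. The binding signal of each hexamer is its read frequency for a factor divided by its frequency for the tag-only sample.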
# ELK1 = molecular target: T2, ELK1 (Homo sapiens, UniProt P19419 1-428); conditions: protein: recombinant; tags: N-terminal GST; dsDNA, one strand shown
# T2 sequence: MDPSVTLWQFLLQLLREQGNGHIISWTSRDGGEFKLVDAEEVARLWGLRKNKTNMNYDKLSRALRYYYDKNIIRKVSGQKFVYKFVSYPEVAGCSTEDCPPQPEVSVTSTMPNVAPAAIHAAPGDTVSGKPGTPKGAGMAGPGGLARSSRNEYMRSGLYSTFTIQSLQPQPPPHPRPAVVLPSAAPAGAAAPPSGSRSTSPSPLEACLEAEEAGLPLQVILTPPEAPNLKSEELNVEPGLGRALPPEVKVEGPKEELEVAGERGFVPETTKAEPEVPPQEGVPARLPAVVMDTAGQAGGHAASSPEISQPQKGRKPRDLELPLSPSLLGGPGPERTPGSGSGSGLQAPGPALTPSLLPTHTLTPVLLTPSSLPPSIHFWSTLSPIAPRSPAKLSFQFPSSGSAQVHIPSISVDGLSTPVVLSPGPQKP
# Method in brief: as §1
# GABPA = molecular target: T3, GABPA (Homo sapiens, UniProt Q06546 1-454); conditions: protein: recombinant; tags: N-terminal GST; dsDNA, one strand shown
# T3 sequence: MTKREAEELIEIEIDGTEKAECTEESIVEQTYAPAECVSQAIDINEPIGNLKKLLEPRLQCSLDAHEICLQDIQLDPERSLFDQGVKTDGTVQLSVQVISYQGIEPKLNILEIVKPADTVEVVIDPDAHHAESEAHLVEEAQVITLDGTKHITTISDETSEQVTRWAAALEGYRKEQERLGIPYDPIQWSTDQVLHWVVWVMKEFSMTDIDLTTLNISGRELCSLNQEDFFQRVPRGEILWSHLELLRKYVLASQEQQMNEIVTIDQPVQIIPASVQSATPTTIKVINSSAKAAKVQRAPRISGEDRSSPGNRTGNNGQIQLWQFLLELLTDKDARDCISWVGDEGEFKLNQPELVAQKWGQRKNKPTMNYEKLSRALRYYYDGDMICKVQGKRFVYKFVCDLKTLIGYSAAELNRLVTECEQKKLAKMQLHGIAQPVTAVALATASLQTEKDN
# Method in brief: as §1
# ERG = molecular target: T4, ERG (Homo sapiens, UniProt P11308 1-479); conditions: protein: recombinant; tags: N-terminal GST; dsDNA, one strand shown
# T4 sequence: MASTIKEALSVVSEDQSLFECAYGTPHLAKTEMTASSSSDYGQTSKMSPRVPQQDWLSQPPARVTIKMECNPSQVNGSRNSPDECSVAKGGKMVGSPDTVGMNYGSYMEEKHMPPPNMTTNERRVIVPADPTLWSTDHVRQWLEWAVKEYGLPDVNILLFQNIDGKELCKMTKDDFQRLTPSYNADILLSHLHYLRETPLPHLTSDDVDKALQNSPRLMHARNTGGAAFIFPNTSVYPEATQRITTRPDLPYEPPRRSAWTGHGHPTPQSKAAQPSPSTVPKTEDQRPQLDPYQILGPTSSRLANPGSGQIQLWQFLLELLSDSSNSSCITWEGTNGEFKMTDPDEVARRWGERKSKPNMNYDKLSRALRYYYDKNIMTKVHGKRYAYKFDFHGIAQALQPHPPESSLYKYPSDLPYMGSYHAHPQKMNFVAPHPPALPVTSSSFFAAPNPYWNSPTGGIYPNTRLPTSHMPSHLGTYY
# Method in brief: as §1
# ELF1 = ELF1 (Homo sapiens, UniProt P32519 1-619); conditions: protein: recombinant; tags: N-terminal GST; dsDNA, one strand shown
# Sequence of ELF1 (P32519 whole entry): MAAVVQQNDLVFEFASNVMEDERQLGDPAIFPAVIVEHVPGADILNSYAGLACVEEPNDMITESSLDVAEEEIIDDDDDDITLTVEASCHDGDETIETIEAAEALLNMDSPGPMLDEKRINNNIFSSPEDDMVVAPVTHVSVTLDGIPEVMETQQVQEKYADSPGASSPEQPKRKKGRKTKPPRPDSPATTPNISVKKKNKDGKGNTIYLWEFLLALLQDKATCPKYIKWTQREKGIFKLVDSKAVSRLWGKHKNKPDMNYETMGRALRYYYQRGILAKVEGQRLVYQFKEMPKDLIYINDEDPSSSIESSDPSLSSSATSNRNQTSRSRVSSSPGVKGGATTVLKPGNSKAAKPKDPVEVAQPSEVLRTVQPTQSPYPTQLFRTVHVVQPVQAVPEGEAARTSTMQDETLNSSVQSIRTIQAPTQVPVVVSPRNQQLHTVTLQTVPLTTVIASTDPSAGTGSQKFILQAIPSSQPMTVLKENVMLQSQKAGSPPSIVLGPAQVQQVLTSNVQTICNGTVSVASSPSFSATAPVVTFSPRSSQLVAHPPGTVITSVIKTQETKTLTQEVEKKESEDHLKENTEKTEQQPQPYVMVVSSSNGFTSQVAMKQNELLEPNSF
# Method in brief: as §1
# EHF = molecular target: T5, EHF (Homo sapiens, UniProt Q9NZC4 1-300); conditions: protein: recombinant; tags: N-terminal GST; dsDNA, one strand shown
# T5 sequence: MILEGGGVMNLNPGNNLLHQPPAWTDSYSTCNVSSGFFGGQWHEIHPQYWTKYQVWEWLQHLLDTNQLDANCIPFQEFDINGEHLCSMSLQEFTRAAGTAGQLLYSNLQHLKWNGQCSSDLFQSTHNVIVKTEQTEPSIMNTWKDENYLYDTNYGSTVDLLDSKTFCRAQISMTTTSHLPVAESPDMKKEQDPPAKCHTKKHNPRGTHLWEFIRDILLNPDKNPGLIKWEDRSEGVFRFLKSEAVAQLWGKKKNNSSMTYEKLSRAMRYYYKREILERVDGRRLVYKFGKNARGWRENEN
# Method in brief: as §1
# SPI1 = SPI1 (Homo sapiens, UniProt P17947 1-270); conditions: protein: recombinant; tags: N-terminal GST; dsDNA, one strand shown
# Method in brief: as §1
# SPIB = SPIB (Homo sapiens, UniProt Q01892 1-262); conditions: protein: recombinant; tags: N-terminal GST; dsDNA, one strand shown
# Sequence of SPIB (Q01892 whole entry): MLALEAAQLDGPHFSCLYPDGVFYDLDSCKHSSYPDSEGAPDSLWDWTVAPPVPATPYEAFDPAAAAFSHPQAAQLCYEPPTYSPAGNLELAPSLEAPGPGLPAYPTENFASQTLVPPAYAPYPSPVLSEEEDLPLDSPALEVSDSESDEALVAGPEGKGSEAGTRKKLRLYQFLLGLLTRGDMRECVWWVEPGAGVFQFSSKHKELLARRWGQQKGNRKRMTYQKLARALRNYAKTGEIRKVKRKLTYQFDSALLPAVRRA
# Method in brief: as §1
# ELK3 = molecular target: T6, ELK3 (Homo sapiens, UniProt P41970 1-407); conditions: protein: recombinant; tags: N-terminal GST; dsDNA, one strand shown
# T6 sequence: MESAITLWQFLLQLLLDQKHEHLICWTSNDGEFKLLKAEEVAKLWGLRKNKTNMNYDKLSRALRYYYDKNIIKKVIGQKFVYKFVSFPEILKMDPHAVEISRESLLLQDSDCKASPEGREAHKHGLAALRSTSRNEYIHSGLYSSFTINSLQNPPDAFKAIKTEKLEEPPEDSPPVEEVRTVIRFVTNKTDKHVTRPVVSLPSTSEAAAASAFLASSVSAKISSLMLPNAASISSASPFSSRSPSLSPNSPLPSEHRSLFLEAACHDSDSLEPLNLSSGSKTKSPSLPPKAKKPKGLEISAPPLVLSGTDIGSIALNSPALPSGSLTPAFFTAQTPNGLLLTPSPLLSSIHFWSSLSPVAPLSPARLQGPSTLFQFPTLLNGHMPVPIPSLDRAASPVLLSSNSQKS
# Method in brief: as §1
# FEV = molecular target: T7, FEV (Homo sapiens, UniProt Q99581 1-238); conditions: protein: recombinant; tags: N-terminal GST; dsDNA, one strand shown
# T7 sequence: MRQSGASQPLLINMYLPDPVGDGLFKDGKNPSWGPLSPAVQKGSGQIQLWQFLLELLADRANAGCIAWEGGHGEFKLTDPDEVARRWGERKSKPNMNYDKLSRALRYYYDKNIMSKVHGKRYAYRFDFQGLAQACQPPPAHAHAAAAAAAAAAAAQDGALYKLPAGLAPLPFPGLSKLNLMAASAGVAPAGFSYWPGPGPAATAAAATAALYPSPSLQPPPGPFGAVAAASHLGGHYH
# Method in brief: as §1
# ETV5 = ETV5 (Homo sapiens, UniProt P41161 1-510); conditions: protein: recombinant; tags: N-terminal GST; dsDNA, one strand shown
# Sequence of ETV5 (P41161 whole entry): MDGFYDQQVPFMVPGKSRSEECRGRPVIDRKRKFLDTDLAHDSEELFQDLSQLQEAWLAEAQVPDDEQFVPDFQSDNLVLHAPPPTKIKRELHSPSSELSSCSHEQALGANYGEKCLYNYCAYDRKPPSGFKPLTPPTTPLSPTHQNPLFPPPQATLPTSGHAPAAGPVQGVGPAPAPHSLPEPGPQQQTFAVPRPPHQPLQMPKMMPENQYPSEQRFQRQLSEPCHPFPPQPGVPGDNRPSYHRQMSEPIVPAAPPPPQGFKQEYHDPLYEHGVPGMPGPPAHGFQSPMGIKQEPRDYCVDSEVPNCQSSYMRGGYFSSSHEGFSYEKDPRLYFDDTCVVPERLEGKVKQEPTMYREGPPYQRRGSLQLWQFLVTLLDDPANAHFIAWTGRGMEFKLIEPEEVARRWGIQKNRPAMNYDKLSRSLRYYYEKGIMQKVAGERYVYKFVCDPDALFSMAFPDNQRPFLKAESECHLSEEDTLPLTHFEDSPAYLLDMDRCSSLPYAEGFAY
# Method in brief: as §1
# HSF1 = HSF1 (Homo sapiens, UniProt Q00613 1-529); conditions: protein: recombinant; tags: N-terminal GST; chain copies: 3; dsDNA, one strand shown
# Sequence of HSF1 (Q00613 whole entry): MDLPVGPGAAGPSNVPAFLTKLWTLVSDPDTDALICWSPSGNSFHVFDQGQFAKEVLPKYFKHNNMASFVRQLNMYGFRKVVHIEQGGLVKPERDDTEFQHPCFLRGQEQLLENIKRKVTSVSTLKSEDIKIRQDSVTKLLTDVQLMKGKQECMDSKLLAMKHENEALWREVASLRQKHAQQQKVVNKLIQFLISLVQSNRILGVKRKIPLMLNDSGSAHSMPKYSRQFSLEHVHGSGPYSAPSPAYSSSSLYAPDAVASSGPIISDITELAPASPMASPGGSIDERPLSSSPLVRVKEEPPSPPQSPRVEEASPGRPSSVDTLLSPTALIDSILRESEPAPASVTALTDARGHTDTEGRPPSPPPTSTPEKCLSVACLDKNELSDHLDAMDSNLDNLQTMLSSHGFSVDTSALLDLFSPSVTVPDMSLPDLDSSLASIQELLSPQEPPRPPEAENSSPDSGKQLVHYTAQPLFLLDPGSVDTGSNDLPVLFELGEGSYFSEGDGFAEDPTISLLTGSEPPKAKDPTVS
# Method in brief: as §1
# SPIC = molecular target: T8, SPIC (Homo sapiens, UniProt Q8N5J4 1-248); conditions: protein: recombinant; tags: N-terminal GST; dsDNA, one strand shown
# T8 sequence: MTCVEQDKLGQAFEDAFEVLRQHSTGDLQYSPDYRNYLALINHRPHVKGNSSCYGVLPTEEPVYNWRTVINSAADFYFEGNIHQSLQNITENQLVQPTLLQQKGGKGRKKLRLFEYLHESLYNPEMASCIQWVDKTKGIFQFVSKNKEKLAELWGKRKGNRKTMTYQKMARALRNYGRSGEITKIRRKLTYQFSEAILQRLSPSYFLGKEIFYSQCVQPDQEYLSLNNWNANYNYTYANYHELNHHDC
# Method in brief: as §1
# ELF4 = ELF4 (Homo sapiens, UniProt Q99607 1-663); conditions: protein: recombinant; tags: N-terminal GST; dsDNA, one strand shown
# Sequence of ELF4 (Q99607 whole entry): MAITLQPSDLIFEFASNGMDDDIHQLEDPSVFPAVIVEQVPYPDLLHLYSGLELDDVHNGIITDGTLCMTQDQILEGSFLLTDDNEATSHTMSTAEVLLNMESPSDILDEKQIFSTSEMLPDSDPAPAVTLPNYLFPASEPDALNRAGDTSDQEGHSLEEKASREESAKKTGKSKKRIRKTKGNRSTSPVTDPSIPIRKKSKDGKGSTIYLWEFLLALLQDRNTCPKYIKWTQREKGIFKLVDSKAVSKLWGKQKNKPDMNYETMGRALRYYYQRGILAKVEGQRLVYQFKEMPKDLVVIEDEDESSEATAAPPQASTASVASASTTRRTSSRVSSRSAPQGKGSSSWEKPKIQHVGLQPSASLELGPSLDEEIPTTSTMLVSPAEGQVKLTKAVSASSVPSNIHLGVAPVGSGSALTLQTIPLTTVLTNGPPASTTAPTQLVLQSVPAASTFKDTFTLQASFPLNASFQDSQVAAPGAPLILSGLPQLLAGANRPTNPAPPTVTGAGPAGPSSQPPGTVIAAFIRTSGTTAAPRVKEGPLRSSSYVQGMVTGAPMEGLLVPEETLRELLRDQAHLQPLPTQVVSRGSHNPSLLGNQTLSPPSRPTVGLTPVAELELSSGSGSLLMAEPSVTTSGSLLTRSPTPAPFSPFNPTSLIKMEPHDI
# Method in brief: as §1
# ELK4 = molecular target: T9, ELK4 (Homo sapiens, UniProt P28324-2 1-405); conditions: protein: recombinant; tags: N-terminal GST; dsDNA, one strand shown
# T9 sequence: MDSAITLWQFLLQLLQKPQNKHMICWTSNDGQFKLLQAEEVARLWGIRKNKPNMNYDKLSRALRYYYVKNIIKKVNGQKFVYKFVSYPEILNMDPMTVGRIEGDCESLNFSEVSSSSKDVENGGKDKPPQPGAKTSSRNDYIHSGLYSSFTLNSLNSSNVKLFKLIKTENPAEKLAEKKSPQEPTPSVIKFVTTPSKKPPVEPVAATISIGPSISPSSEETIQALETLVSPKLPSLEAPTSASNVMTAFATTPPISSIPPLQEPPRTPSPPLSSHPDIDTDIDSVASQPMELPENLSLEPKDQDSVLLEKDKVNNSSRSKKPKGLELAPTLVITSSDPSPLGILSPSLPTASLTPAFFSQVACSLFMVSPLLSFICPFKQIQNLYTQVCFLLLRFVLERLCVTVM
# Method in brief: as §1
# ETV2 = molecular target: T10, ETV2 (Homo sapiens, UniProt O00321 1-342); conditions: protein: recombinant; tags: N-terminal GST; dsDNA, one strand shown
# T10 sequence: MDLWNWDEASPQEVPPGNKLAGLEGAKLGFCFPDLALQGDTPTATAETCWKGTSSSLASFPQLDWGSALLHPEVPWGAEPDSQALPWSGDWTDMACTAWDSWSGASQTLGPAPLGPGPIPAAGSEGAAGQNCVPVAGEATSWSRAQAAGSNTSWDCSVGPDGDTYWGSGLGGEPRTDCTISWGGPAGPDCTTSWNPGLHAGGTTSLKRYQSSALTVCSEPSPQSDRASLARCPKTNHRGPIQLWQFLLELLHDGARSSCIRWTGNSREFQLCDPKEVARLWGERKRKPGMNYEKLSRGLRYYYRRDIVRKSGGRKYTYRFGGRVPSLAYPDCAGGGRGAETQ
# Method in brief: as §1
# ELF3 = molecular target: T11, ELF3 (Homo sapiens, UniProt P78545 1-371); conditions: protein: recombinant; tags: N-terminal GST; dsDNA, one strand shown
# T11 sequence: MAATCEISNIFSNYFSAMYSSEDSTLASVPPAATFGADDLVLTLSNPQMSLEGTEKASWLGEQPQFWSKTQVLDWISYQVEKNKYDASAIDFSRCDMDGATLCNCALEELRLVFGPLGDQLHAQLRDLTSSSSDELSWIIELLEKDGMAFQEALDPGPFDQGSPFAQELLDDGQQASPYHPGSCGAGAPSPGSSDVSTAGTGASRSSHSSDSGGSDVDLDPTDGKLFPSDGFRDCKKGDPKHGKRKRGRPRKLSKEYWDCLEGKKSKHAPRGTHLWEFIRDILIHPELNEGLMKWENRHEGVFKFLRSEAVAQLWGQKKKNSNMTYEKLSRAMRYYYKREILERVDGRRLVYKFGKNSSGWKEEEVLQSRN
# Method in brief: as §1
# ETV1 = ETV1 (Homo sapiens, UniProt P50549 1-477); conditions: protein: recombinant; tags: N-terminal GST; dsDNA, one strand shown
# Sequence of ETV1 (P50549 whole entry): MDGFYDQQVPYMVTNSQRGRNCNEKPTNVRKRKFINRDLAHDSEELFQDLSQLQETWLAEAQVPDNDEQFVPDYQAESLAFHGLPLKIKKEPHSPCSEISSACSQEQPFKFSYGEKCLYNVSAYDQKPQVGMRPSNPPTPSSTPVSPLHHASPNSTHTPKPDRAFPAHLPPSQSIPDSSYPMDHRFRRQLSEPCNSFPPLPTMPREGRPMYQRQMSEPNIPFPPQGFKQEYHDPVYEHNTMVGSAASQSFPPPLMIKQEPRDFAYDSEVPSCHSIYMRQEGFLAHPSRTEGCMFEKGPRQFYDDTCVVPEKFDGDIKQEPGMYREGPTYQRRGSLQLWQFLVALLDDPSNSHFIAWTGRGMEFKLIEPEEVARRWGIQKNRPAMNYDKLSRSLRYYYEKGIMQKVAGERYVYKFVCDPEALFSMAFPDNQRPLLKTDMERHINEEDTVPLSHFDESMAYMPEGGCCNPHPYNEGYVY
# Method in brief: as §1
sequence,measurement,setting,value
GCCTCA,binding signal,FLI1,"1.34 fold enrichment (6-mer frequency, TF over GST control)"
same,binding signal,ELK1,"1.34 fold enrichment (6-mer frequency, TF over GST control)"
same,binding signal,GABPA,"1.34 fold enrichment (6-mer frequency, TF over GST control)"
same,binding signal,ERG,"1.13 fold enrichment (6-mer frequency, TF over GST control)"
same,binding signal,ELF1,"1.25 fold enrichment (6-mer frequency, TF over GST control)"
same,binding signal,EHF,"1.17 fold enrichment (6-mer frequency, TF over GST control)"
same,binding signal,SPI1,"1.17 fold enrichment (6-mer frequency, TF over GST control)"
same,binding signal,SPIB,"1.25 fold enrichment (6-mer frequency, TF over GST control)"
same,binding signal,ELK3,"1.19 fold enrichment (6-mer frequency, TF over GST control)"
same,binding signal,FEV,"1.19 fold enrichment (6-mer frequency, TF over GST control)"
same,binding signal,ETV5,"1.22 fold enrichment (6-mer frequency, TF over GST control)"
same,binding signal,HSF1,"1.05 fold enrichment (6-mer frequency, TF over GST control)"
same,binding signal,SPIC,"1.21 fold enrichment (6-mer frequency, TF over GST control)"
same,binding signal,ELF4,"1.2 fold enrichment (6-mer frequency, TF over GST control)"
same,binding signal,ELK4,"1.13 fold enrichment (6-mer frequency, TF over GST control)"
same,binding signal,ETV2,"1.12 fold enrichment (6-mer frequency, TF over GST control)"
same,binding signal,ELF3,"1.34 fold enrichment (6-mer frequency, TF over GST control)"
same,binding signal,ETV1,"1.13 fold enrichment (6-mer frequency, TF over GST control)"
